Assay outcomes (PubChem BioAssay)
Compounds with a hit are over-represented: about 11% of the library has one in this group of screens.
PNC assembly inh – perinucleolar compartment assembly inhibition; PC3M PTB-GFP, PNC prevalence imaging, 16 h; stronger effect = lower value; activity change (PNC), negative = inhibition, % at 10 µM; AID 2417; 140,000 compounds, 3.1% hits;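 active = readout at or below -70, meaning at least 70% loss of cells showing the perinucleolar compartment, a nuclear body marking cancer cells; inconclusive = readout between -30 and a set limit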
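Compounds are pinned in duplicate onto adhered PC3M cells stably expressing GFP-tagged PTB and incubated 16 h at 37 C. Cells are then fixed, nuclei stained with Hoechst, and PNC-positive cells counted.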
HPGD block – inhibitors of human 15-hydroxyprostaglandin dehydrogenase (HPGD); P15428; purified HPGD, NADH fluorescence kinetic, PGE2 substrate; Potency, µM, actives largely listed as inhibitors; 150,000 compounds, 4.3% hits; AID 894
Target sequence (P15428 whole entry, looked up): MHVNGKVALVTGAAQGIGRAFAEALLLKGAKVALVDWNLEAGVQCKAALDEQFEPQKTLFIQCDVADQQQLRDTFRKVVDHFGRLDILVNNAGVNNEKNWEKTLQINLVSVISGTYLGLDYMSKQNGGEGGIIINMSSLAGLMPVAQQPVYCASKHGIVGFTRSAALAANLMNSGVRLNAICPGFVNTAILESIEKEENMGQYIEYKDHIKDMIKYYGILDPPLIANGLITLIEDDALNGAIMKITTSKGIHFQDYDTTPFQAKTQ
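20 nM HPGD preincubated 15 min at room temperature with compound in 50 mM Tris-HCl pH 8, 0.01% Tween 20. Started with 1 mM NAD+ and 30 uM prostaglandin E2; NADH fluorescence (360/450 nm) read 5 times over 30-s intervals, last minus first.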
HttQ103 aggreg – inhibitors of mutant huntingtin aggregate formation in PC12 cells; Potency, µM (top dose mostly 46.1 µM), actives largely listed as inhibitors; PC12 HttQ103-GFP aggregates, Acumen cytometry, 40 h; 220,000 compounds, 1.1% hits; active = well fitted curve in the direction sought with a large enough effect; inconclusive = small, poorly fitted or top-dose-only effect, or another doubt; inactive = no such curve, though single readings can be large; an effect the other way counts as inactive or inconclusive; note: nearly all actives have a fitted effect of over 60% in size
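Steps: seed 1500 PC12 HTTQ103-GFP cells/well; add tebufenozide, 100 nM final; add compound titration; add ATPLite reagent; quantify GFP aggregates by laser scanning cytometry.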
ALDH1A1 block – blocks purified human ALDH1A1 activity. P00352. Purified ALDH1A1, NADH fluorescence, propionaldehyde substrate. Potency, µM (top dose mostly 75.3 µM), most hits filed as inhibitors. 220,000 compounds, 7.3% hits. AID 1030
HTT ATP protect – protects HTT-Q103 PC12 cells, measured by ATP. Potency, µM (top dose mostly 56.4 µM), usual class: activators. 230,000 compounds, 0.14% hits. PC12 HTT-Q103 induced, cytoprotection, ATP luminescence, 40 h. AID 1471; active = well fitted curve in the direction sought with a large enough effect; inconclusive = small, poorly fitted or top-dose-only effect, or another doubt; inactive = no such curve, though single readings can be large; an effect the other way counts as inactive or inconclusive; note: nearly all actives have a fitted effect of over 45% in size
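Cells were plated at 1500 per well in phenol red-free DMEM with 5% equine and 5% calf serum. Tebufenozide (100 nM final) and compounds were added, then ATPlite reagent, and luminescence was read.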
RGS12 GoLoco inh – inhibitors of human Gai1-RGS12 GoLoco interaction (red fluorophore) | P63096 | 230,000 compounds, 0.44% hits | Potency, µM (top dose mostly 61.6 µM), hits mostly inhibitors | Gai1:RGS12 GoLoco peptide FP, rhodamine, 10 min; active = well fitted inhibition curve with a large enough effect, not every such curve was filed as active; inactive = no such curve, though single readings can be large or run the other way; note: nearly all actives have a fitted effect of over 30% in size
Large screens that a line does not name were inactive. Unless noted, calls come from the whole dose curve; as a rule, active = well fitted inhibition curve with a large enough effect (not every such curve was filed as active); inconclusive = small, poorly fitted or top-dose-only effect, or another doubt; inactive = no such curve, though single readings can be large or run the other way.

O=C(N/N=C/c1cc2c3c(c1O)CCCN3CCC2)c1ccccc1O	PNC assembly inh -113, HttQ103 aggreg 0.89µM, RGS12 GoLoco inh 28µM (no result: HTT ATP protect)
CC1Cc2cccc3c(O)c(C(=O)c4nn[nH]n4)c(=O)n1c23 (stereo not given)	PNC assembly inh inconclusive, ALDH1A1 block inconclusive
CCc1nnc(SCc2ccc(OC)c(Br)c2)n1N	ALDH1A1 block 28.2µM
Cc1cccc(/C=N/c2sc3c(c2C#N)CCN(Cc2ccccc2)C3)c1O	PNC assembly inh inconclusive, HttQ103 aggreg inconclusive, ALDH1A1 block inconclusive
Nc1nnc(N2CCCCC2)s1	ALDH1A1 block 25µM
CC(=O)/C=C/c1ccc(C)o1	ALDH1A1 block inconclusive (no result: PNC assembly inh, HPGD block)
CCc1ccc(NCCC(=O)c2ccc(Cl)cc2)cc1	ALDH1A1 block 1.58µM
CN(C)c1ccc(S(=O)(=O)c2ccc(Cl)cc2)cc1	HPGD block inconclusive, ALDH1A1 block inconclusive
O=C(NCc1cccnc1)c1cc(Sc2ccccc2Cl)nc2ccccc12	ALDH1A1 block 7.94µM
Cn1c(=O)c2c(nc(N3CCC(C(N)=O)CC3)n2CCSc2nc3ccccc3s2)n(C)c1=O	none
Cn1c(COc2ccc(Br)cc2)nnc1SC1CCc2ccccc2C1=O (stereo not given)	PNC assembly inh inconclusive, ALDH1A1 block 22µM
CC(C)(C)C(=O)CSc1ncnc2c1cnn2-c1ccccc1	HttQ103 aggreg inconclusive, HTT ATP protect inconclusive (no result: PNC assembly inh, HPGD block, ALDH1A1 block)
C[N+]1(C)C[C@@H](O)C[C@@H]1C(=O)[O-]	none (no result: PNC assembly inh, HttQ103 aggreg)
Cc1ccc(C)c2c1[nH]c1ccccc12	none
CC(NC(=O)Cn1cnc([N+](=O)[O-])n1)c1ccccc1 (stereo not given)	none
COc1ccc(-c2nnc3ccc(SC)nn23)cc1	HPGD block 32µM, HttQ103 aggreg inconclusive, ALDH1A1 block inconclusive
O=C(c1cccc(F)c1)N1CCC2(CC1)CCN(c1ccc(-c3ccccc3)cc1)CC2	none (no result: PNC assembly inh, HttQ103 aggreg)
Nc1ccc(F)cc1F	ALDH1A1 block inconclusive (no result: PNC assembly inh, HttQ103 aggreg)
CC(=O)OC1CC2C(C)(C)C(=O)C=C[C@]2(C)C2CC[C@@]3(C)C(c4ccoc4)OC(=O)C4O[C@@]43[C@]12C (stereo not given in full)	HTT ATP protect inconclusive (no result: PNC assembly inh, HttQ103 aggreg)
Cc1ccc(/C=C/C(=O)N2CC(C)CC(C)C2)o1 (stereo not given)	HPGD block inconclusive, ALDH1A1 block 10µM
CC(=O)O[C@@H]1CC2C(C)(C)C(=O)C=C[C@]2(C)C2CC[C@]3(C)C(=CC[C@H]3C3CO[C@@H](C(C)(C)O)[C@H](O)C3)[C@@]21C (stereo not given in full)	none (no result: PNC assembly inh, HttQ103 aggreg)
Cc1nn(-c2ccccc2)c(C)c1C(=O)OCC(N)=O	none (no result: PNC assembly inh, HPGD block)
O=C(NCc1ccc(F)cc1)c1c2c(nc3ccccc13)CCC2	none (no result: PNC assembly inh, HPGD block)
CC1CC1c1ccc(/C=C(\C#N)C(=O)Nc2ccc(Cl)cc2)o1 (stereo not given)	PNC assembly inh -125.2, ALDH1A1 block inconclusive
COC(=O)c1cc(C(=O)OC)cc(N2C(=O)CC(NNC(=O)c3ccc(C)cc3)C2=O)c1 (stereo not given)	HPGD block 14µM (no result: HTT ATP protect)
COc1cc2c(cc1/C=C/C(=O)O)OC(C)C2 (stereo not given)	ALDH1A1 block inconclusive (no result: PNC assembly inh, HPGD block)
CCOC(=O)c1nn(-c2ccc(OC)cc2)c(=O)c2c(N)scc12	PNC assembly inh inconclusive, ALDH1A1 block 8.91µM
O=C1CC(c2ccccc2Cl)=NN(c2ncnc3ccccc23)C1=O	ALDH1A1 block 0.63µM (no result: PNC assembly inh, HPGD block)
COC(=O)c1c(NC(=S)Nc2cc(OC)c(Cl)cc2OC)sc2c1CCCCC2	PNC assembly inh inconclusive, HPGD block inconclusive, ALDH1A1 block 6.31µM
Cc1ccc(C2CC(=O)NC(SCc3ccccc3)=C2C#N)o1 (stereo not given)	HPGD block 22µM
COCCNC(=S)N/N=C/c1ccc(OCc2ccc(C(=O)OC)cc2)c(OC)c1	PNC assembly inh inconclusive (no result: HTT ATP protect)
CC(/C=C/c1ccc(C)o1)=C\C(=O)O	HttQ103 aggreg inconclusive, ALDH1A1 block 20µM
COCCN1C(=O)c2ccccc2C(C(=O)N2CCN(c3ccccc3)CC2)C1c1ccc(F)cc1 (stereo not given)	none
COC(C(=O)NC1CC1)c1ccccc1 (stereo not given)	PNC assembly inh -113.8 (no result: HTT ATP protect)
